Measured values taken from PubChem BioAssay.
Calls of active or inactive are those of the source.

Legend:
[1] = small molecules captured by biotinylated probe aFSTL3 – biochemical, small-molecule microarray, fluorescence 635/667, stem cell growth factor project, primary screen (AID 1064); details: higher = more signal;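 further: measures binding of the biotinylated anti-FSTL3 antibody to printed compounds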
[2] = binders from COS7 lysate, DM2A8 probe, primary screen, torsin A project, cell lysate, small-molecule microarray, fluorescence 635/667 (AID 1065); details: higher = more signal, COS7 lysate expressing mutant human TOR1A
[3] = small molecules captured by biotinylated probe aFGF2 – biochemical, small-molecule microarray, fluorescence 635/667, stem cell growth factor project, primary screen (AID 1067); details: higher = more signal;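 further: measures binding of biotinylated aFGF2 protein to printed compounds on slides; z-score merges feature fluorescence and signal-to-noise across triplicate slides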
[4] = small molecules captured by biotinylated probe aFGF10 – biochemical, small-molecule microarray, fluorescence 635/667, stem cell growth factor project, primary screen (AID 1071); details: higher = more signal;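 further: score merges 667 nm spot intensity and signal to noise from triplicate slides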
[5] = target: Neurogenic locus notch homolog protein 2 (Homo sapiens) (UniProt Q04721); test: small molecules binding Notch2 protein – biochemical, small-molecule microarray, 635 nm fluorescence, stem cell growth factors, primary screen (AID 1073); details: higher = more signal
[6] = target: Pro-neuregulin-1, membrane-bound isoform (Homo sapiens) (UniProt Q02297); test: small molecules binding neuregulin-1 protein – biochemical, small-molecule microarray, fluorescence 635/667, psychiatric disease protein project, primary screen (AID 1075); details: NRG1 binding, 635 nm fluorescence, higher = more signal;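 further: score combines 667 nm spot fluorescence with signal to noise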
[7] = test system: Neuregulin-1 EGF-like domain; test: small molecules binding NRG1 EGF domain – biochemical, small-molecule microarray, 635 nm fluorescence, primary screen (AID 1081); details: higher = more signal;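 further: binding of the protein to compounds printed on small-molecule microarray slides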
[8] = FRG1 expression reporter modulators in myotubes – cell-based, C2C12 myotubes, firefly/Renilla luciferase, luminescence, FRG1 inhibition for FSHD, primary screen (AID 1084); details: FRG1 promoter luciferase, higher = more signal, called active from +8 up or from −8 down
[9] = small molecules captured by biotinylated probe aFST – biochemical, small-molecule microarray, fluorescence 635/667, stem cell growth factor project, primary screen (AID 1086); details: higher = more signal;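 further: score merges 667 nm fluorescence with signal-to-noise of each printed compound spot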
[10] = binders of probe aHhip on microarray, primary screen, stem cell growth factor project, biochemical, small-molecule microarray, fluorescence 635/667 (AID 1087); details: higher = more signal;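 further: score merges spot fluorescence at 667nm with spot signal to noise ratio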

Neurogenic locus notch homolog protein 2 (Homo sapiens), sequence (Q04721 whole entry, looked up, canonical isoform): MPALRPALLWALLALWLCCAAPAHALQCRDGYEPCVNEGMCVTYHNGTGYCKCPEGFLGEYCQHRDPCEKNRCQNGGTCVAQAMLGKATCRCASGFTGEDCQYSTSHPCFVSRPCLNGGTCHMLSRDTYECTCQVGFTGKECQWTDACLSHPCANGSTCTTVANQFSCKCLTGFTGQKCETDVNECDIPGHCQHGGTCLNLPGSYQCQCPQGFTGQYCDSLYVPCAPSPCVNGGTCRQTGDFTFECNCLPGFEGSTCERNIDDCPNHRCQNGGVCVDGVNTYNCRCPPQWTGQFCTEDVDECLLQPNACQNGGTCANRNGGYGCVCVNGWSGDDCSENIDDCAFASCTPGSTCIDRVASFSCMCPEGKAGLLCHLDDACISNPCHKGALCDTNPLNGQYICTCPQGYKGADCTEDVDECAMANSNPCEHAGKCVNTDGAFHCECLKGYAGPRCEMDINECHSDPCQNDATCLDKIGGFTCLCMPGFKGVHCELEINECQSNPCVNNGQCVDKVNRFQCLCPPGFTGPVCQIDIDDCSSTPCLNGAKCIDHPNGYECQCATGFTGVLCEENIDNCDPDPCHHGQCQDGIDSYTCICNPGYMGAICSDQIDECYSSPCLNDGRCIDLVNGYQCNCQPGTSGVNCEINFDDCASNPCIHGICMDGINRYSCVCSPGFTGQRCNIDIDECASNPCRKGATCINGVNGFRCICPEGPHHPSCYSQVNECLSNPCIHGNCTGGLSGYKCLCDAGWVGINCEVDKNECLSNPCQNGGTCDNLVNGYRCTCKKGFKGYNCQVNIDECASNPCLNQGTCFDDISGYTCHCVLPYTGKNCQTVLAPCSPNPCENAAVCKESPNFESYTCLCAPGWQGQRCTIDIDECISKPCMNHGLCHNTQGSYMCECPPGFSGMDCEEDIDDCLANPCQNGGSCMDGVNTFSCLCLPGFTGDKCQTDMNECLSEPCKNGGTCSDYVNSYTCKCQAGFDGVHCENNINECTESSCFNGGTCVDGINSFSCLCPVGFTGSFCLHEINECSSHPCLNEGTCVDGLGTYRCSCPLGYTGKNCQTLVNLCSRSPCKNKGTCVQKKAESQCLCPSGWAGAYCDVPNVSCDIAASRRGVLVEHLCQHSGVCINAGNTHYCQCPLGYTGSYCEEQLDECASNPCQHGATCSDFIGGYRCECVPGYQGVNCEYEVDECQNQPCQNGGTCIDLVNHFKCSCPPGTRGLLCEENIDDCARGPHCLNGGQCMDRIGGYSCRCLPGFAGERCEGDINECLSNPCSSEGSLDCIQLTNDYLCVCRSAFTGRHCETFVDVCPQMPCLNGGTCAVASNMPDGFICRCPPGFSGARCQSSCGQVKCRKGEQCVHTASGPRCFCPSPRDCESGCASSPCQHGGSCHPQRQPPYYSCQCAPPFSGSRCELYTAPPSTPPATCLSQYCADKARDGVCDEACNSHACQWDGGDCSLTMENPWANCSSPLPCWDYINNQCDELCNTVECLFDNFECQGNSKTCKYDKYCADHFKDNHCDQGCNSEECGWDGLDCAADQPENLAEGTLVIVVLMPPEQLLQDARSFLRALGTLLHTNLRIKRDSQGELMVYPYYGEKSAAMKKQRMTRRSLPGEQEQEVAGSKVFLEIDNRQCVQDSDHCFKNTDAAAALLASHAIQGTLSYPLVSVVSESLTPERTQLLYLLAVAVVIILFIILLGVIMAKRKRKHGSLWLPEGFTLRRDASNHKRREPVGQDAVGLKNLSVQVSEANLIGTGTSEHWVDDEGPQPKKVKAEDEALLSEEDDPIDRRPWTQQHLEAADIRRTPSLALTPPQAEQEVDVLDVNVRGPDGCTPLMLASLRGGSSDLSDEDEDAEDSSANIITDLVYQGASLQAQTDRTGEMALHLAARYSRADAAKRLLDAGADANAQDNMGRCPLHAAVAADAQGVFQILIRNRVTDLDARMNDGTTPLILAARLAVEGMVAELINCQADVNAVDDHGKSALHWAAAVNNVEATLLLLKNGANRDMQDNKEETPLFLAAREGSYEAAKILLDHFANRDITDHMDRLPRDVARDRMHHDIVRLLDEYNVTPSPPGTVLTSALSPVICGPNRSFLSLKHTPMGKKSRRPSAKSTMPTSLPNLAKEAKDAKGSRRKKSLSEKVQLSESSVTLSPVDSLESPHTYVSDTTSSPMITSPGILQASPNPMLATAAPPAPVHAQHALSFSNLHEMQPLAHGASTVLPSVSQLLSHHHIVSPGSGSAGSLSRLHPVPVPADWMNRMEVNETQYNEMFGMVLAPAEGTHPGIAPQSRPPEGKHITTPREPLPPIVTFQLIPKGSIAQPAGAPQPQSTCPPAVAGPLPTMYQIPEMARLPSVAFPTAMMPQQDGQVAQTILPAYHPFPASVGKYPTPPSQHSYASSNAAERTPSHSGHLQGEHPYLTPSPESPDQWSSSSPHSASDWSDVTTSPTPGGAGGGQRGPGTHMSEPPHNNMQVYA
Pro-neuregulin-1, membrane-bound isoform (Homo sapiens), sequence (Q02297 whole entry, looked up, the tested form may be a part, canonical isoform): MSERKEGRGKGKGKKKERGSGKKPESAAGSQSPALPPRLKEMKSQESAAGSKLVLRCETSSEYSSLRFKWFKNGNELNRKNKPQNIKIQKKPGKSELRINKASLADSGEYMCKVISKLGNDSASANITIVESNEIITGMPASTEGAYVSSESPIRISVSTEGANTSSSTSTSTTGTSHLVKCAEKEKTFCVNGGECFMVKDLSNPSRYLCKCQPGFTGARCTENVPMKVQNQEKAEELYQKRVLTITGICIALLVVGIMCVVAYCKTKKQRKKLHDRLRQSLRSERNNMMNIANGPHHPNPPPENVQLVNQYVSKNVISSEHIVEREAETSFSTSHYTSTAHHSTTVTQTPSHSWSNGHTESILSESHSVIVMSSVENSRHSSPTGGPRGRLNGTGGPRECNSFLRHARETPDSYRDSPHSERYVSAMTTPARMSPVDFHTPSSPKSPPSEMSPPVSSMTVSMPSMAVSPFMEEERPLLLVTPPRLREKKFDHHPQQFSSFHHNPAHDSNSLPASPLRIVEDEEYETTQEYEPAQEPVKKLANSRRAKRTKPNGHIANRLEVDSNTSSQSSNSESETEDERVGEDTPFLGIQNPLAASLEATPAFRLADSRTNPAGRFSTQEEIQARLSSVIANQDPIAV

Row | Structure (SMILES) | composite z-score [1] | composite z-score [2] | composite z-score [3] | composite z-score [4] | composite z-score [5] | composite z-score [6] | composite z-score [7] | z-score [8] | composite z-score [9] | composite z-score [10]
1 | CC(C)CON=C1C[C@@H](O)[C@@H](O)[C@@H]2[C@@H]3C(=O)N(Cc4ccccc4)C(=O)[C@@H]3CC[C@H]12 | -0.467 | 0.0791 | -0.143 | -0.0185 | 0.587 | 0.349 | 0.0796 | 0.602 (inactive) | -0.153 | -0.204
2 | CO[C@H]1C[C@@H]2C[C@H](O)CC(CC(=O)O[C@@H](C=CCC(C)C)C[C@@H]3CC[C@H](C)[C@@H](C1)O3)O2 | -0.479 | 0.613 | -0.0442 | 0.365 | 1.03 | -0.33 | 0.661 | 0.0521 (inactive) | 0.36 | -0.226
3 | C[C@@H]1CC[C@H]2C(=O)N3[C@@H](CC[C@@H](C)[C@@H]3c3ccc(Br)cc3)C(=O)N2[C@H]1c1ccc(Br)cc1 | -0.241 | 0.318 | -0.131 | 0.3 | 0.599 | -0.0193 | 0.354 | -0.469 (inactive) | 0.343 | -0.173
4 | CCOC(=O)[C@H](Cc1ccccc1)NC(=O)CCC1CC(OC(=O)NCc2cccc3ccccc23)CC2(CCCC(COC(=O)NCCOc3ccccc3)O2)O1 (stereo not given in full) | -0.591 | 0.618 | -0.105 | 0.133 | 0.863 | 0.972 | 0.898 | 0.688 (inactive) | 0.214 | 0.204
5 | COc1cccc([C@H]2Oc3ccc(OC)cc3C(=NO[C@@H](C)c3cc(-c4c(C)cc(C)cc4C)no3)[C@@H]2O)c1 | 2.15 | -0.187 | -0.238 | -1.44 | -2.2 | -0.144 | -0.393 | -3.59 (inactive) | -0.391 | -0.45
6 | CCN1C(=O)[C@H]2[C@@H]3C(=CC[C@H]2C1=O)C(=O)[C@H]1O[C@H]1[C@H]3O | -0.538 | -0.0147 | -0.0996 | 0.465 | 0.613 | 0.0141 | 0.73 | -2.63 (inactive) | 0.167 | -0.0346
7 | C#CCCCON=C1[C@H]2CCn3c(=O)n([C@@H](CC)c4ccccc4)c(=O)n3[C@H]2[C@H](O)[C@@H]2O[C@H]12 | -0.409 | 0.152 | 0.0047 | 0.353 | 0.148 | 0.24 | 0.322 | 0.456 (inactive) | -0.0356 | -0.261
8 | COCCNC(=O)OCC1CCCC2(CC(OC(=O)NCc3cccc4ccccc34)CC(CCC(=O)N[C@@H](C)C(=O)OC)O2)O1 (stereo not given in full) | -0.486 | 0.0192 | -0.0692 | 0.662 | 0.668 | 0.737 | 1.03 | -1.43 (inactive) | 0.311 | -0.0994
9 | CC(C)[C@@H](OCc1ccccc1)[C@H](C)CON=C1[C@H]2CCn3c(=O)n(-c4ccccc4)c(=O)n3[C@H]2[C@H](O)[C@@H]2O[C@H]12 | -0.375 | 0.616 | 0.0362 | 0.84 | 0.541 | 0.246 | 0.218 | -0.157 (inactive) | 0.369 | -0.126
10 | O=C1CCCC=C1C(O)C1CCCCC1 (stereo not given) | -0.53 | 0.835 | -0.141 | 0.191 | -0.0306 | -0.594 | -0.593 | 0.0424 (inactive) | -0.0962 | 0.0373
11 | CCOC(=O)CCN1C(=O)[C@H]2[C@H]3[C@H](O)[C@H](O)CC(=NNC(=O)OCc4ccc(OC)cc4)[C@H]3CC[C@H]2C1=O | -0.41 | 0.339 | -0.116 | 0.155 | 0.68 | 0.0204 | 0.0944 | -0.971 (inactive) | 0.245 | -0.329
12 | COc1ccc(COC(=O)NN=C2C[C@@H](O)[C@@H](O)[C@@H]3[C@@H]4C(=O)N(C(C)(C)C)C(=O)[C@@H]4CC[C@@H]23)cc1 | -0.31 | 1.1 | -0.0243 | 0.568 | 1.14 | 0.173 | 0.644 | 1.24 (inactive) | 0.413 | -0.204
13 | CO[C@H]1COC(=O)[C@H](C)COC(=O)[C@@H](OCc2ccccc2)C=C[C@@H]1C | -0.411 | 0.0756 | -0.178 | 0.0844 | -0.501 | -0.319 | -0.365 | -0.224 (inactive) | 1.27 | 0.449
14 | CC(CCN1CCc2nc(-c3ccccc3)c(-c3ccccc3)cc2C1)=NO[C@H](C)c1cn([C@H](CO)Cc2ccccc2)nn1 | -0.11 | 0.575 | -0.0569 | -0.332 | -0.54 | 0.164 | 0.299 | -0.327 (inactive) | -0.125 | -0.13
15 | CC(CCN1CCc2nc(-c3ccccc3)c(-c3ccccc3)cc2C1)=NOC(C)CN1CCCc2nc(C)c(C)cc21 (stereo not given) | -0.0304 | 1.12 | 0.0762 | 0.681 | 1.4 | 0.72 | 1.08 | 1.1 (inactive) | 0.676 | 0.316
16 | CCCNC(=O)OC[C@H]1O[C@H](CCON=C[C@@H](C)[C@H](OCc2ccccc2)C(C)C)C=C[C@@H]1Oc1ccc(OC)cc1 | -0.273 | 0.729 | -0.161 | 0.416 | -0.566 | -0.645 | -0.814 | -0.748 (inactive) | -0.307 | -0.0346
17 | Cc1ccc(C(C)C)n1C(=O)OC(C)(C)C | -0.504 | 0.166 | -0.0621 | 0.357 | 0.404 | -0.199 | 0.477 | -1.08 (inactive) | -0.3 | 0.0749
